KCNQ2 block = rat KCNQ2 potassium channel inhibitors, primary screen, cell-based, CHO-K1, FluxOR thallium flux, B-score; hit rate 1.1% among 310,000; AID 2156, 2009; B-score at 10 µM; Potassium voltage-gated channel subfamily KQT member 2 (Rattus norvegicus), O88943; 20 min; active compounds read low;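 active means fluorescence ratio B-score at most minus 3 library SDs, with starting brightness B-score within 2 library SDs, cut at about -5.5 in these data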
Target sequence (O88943 whole entry, looked up): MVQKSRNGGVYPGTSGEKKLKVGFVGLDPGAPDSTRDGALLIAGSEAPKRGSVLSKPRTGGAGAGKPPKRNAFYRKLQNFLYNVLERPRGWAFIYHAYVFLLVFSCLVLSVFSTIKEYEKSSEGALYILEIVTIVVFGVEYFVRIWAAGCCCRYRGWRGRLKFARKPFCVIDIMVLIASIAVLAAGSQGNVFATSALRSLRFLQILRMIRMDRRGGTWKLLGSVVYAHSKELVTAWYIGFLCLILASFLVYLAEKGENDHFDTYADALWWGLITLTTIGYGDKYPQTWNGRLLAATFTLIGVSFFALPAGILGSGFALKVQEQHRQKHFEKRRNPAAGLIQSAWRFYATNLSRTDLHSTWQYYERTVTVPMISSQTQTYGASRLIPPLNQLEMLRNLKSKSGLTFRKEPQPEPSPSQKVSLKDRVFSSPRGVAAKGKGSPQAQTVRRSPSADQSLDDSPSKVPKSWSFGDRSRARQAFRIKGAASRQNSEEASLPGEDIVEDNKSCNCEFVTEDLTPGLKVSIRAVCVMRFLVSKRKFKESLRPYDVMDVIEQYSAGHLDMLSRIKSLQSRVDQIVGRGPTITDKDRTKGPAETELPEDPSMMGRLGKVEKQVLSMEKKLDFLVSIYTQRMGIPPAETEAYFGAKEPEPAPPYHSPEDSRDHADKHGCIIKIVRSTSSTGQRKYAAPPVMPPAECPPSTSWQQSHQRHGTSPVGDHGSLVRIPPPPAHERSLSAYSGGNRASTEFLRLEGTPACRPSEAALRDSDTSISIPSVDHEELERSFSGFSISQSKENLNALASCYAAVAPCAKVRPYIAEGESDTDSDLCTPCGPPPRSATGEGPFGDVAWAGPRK
KCNQ2 enhance = potentiators of rat KCNQ2 potassium channel; Potassium voltage-gated channel subfamily KQT member 2 (Rattus norvegicus), O88943; CHO-K1 KCNQ2, FluxOR thallium flux fluorescence; active compounds read high; B-score at 10 µM; hit rate 0.54% among 310,000; AID 2239, 2010;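 active means fluorescence ratio B-score at least 3 SD of library B-scores, with initial fluorescence B-score within 3 of them, cut at about 5.3 in these data; same plate scores as AID 2156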;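 further: B-score of peak minus minimum over baseline fluorescence ratio after K+ and Tl+ stimulus; positive B-score means potentiation of KCNQ2 with more thallium influx and brighter signal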
Kir21 conf inh = mouse Kir2.1 channel blockers, retest, confirmation, cell-based, FluxOR thallium flux, duplicate | shares compounds with KCNQ2 enhance | Kir2.1-expressing cells, FluxOR thallium flux fluorescence; active compounds read low | Tl flux remaining, % of negative control (active compounds read low), % at 10 µM | hit rate 41% among 2,300 | AID 2032, 2009;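 active means Primary-screen hit whose thallium flux fell at least 3 control SD below untreated wells in both duplicates, with normal baseline fluorescence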;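 further: 0% = blank wells without stimulus and 100% = stimulated no-compound controls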
HEK293 ctr = parental HEK293 activity in Kir2.1 inhibitor counter-screen. shares compounds with KCNQ2 enhance. FluxOR signal as % of negative control (100 = no effect), % at 10 µM. hit rate 19% among 2,300. parental HEK293 cells, FluxOR thallium flux fluorescence; 0% = unstimulated blank wells;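 active means dye signal at least 3 control SD above or below untreated wells in both duplicates, raw fluorescence within 3, either direction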;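 further: percent is based on the flux ratio of peak minus minimum fluorescence over baseline F0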
CHO-K1 Tl ctr = nonspecific thallium flux increase in parental CHO-K1, confirmation, counter-screen for KCNQ2 potentiator project, cell-based, FluxOR thallium flux, duplicate; hit rate 43% among 1,200; shares compounds with KCNQ2 enhance; activity increase over 3SD of controls, % at 10 µM; parental CHO-K1 cells, FluxOR thallium flux fluorescence; zero = vehicle mean+3SD, 100% = vehicle-minus-blank window;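 active means signal rise of at least 3 SD above the untreated control mean, in both duplicate wells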;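 further: counter screen of KCNQ2 potentiator hits so any rise reflects channel-independent effects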
KCNQ1 sel pot = human KCNQ1 channel potentiation off-target, confirmation, selectivity assay for KCNQ2 potentiator project, cell-based, CHO, FluxOR thallium flux; shares compounds with KCNQ2 enhance; activation over 3SD threshold, % at 10 µM; AID 2283, 2010; hit rate 28% among 1,200; CHO KCNQ1 stable, FluxOR thallium flux fluorescence; beyond 3SD, as % of vehicle-control signal;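 active means fluorescence ratio rise of at least 3 SD of vehicle wells above their mean, in both replicate wells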;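 further: 0% = vehicle mean plus 3 SD and 100% = vehicle minus unstimulated blank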
KCNQ2 pot confirm = rat KCNQ2 channel potentiators, confirmation, cell-based, CHO, FluxOR thallium flux, duplicate; shares compounds with KCNQ2 enhance; CHO-KCNQ2 cells, FluxOR thallium flux fluorescence; potentiation, less the hit threshold, % at 10 µM; hit rate 68% among 1,200;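 active means fluorescence ratio rising 3 SD or more over the vehicle control mean in both replicates, plus primary screen hit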;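 further: peak minus minimum thallium fluorescence divided by baseline after K/Tl stimulus; 0% = vehicle mean plus 3 SD and 100% = vehicle minus unstimulated blank difference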
Kir2-1 sel = mouse Kir2.1 channel activation off-target, confirmation, selectivity assay for KCNQ2 potentiator project, cell-based, HEK293, FluxOR thallium flux | hit rate 2% among 1,200 | activity over 3SD threshold, % at 10 µM | HEK293 Kir2.1, FluxOR thallium flux fluorescence | shares compounds with KCNQ2 enhance | AID 2345, 2010;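 active means fluorescence ratio rise of at least 3 SD above the vehicle-control mean, seen in both replicates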;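 further: 0% = vehicle mean plus 3 SD and 100% = vehicle minus no-stimulus blank window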
KCNQ2 W236L MoA = potentiators of retigabine-insensitive KCNQ2 W236L, mechanism study for KCNQ2 potentiator project, cell-based, rat KCNQ2 W236L, CHO, automated patch clamp; AID 2558, 2010; automated patch clamp current; shares compounds with KCNQ2 enhance; current increase over 3SD of negative controls (%), active compounds read high, % at 25 µM; hit rate 10% among 940;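 active means current increase at least 3 SD of the untreated controls above them in both duplicate recordings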
Numbers without * were called inactive; i = inactive; nt = no result given. An excerpt weighted towards active compounds, which were near 1.6% of everything screened.

SMILES | KCNQ2 block | KCNQ2 enhance | Kir21 conf inh | HEK293 ctr | CHO-K1 Tl ctr | KCNQ1 sel pot | KCNQ2 pot confirm | Kir2-1 sel | others
Cc1ccc(C(C)C)c(OCC(O)CN(C)Cc2ccccc2)c1 (stereo not given) | i | nt | 20%* | i | nt | nt | nt | nt
CCc1nc(C)cn1S(=O)(=O)c1cc(Br)ccc1OC | i | 1 | 24%* | i | nt | nt | nt | nt
CCCNC(=O)c1nnsc1S(=O)c1ccc(Cl)cc1 (stereo not given) | -6.8* | -6.8 | 74%* | i | nt | nt | nt | nt
CCc1ccc(Nc2n[n+](-c3ccccc3)c(/C=C/c3ccccc3)s2)cc1 | i | nt | 74%* | i | nt | nt | nt | nt
CCOc1cc(CNCCc2ccc(S(N)(=O)=O)cc2)ccc1OCc1ccccc1 | i | nt | nt | nt | nt | nt | nt | nt
Cc1ccc(C(=O)NC(C)c2ccc3c(c2)OCO3)s1 (stereo not given) | i | 3.1 | nt | nt | nt | nt | nt | nt
CCOc1ccc(NC(=O)CS(=O)(=O)c2cn(CC)c3ccccc23)cc1 | i | 1 | nt | nt | nt | nt | nt | nt
COc1cc(C(=O)NC(=S)N(C)Cc2ccccc2)cc(OC)c1OC | i | nt | nt | nt | nt | nt | nt | nt
Sc1oc(-c2ccccc2)cc1C=Nc1ccccc1 | i | nt | nt | nt | nt | nt | nt | nt
CC(=O)Nc1ccc(NC(=O)C(=O)NCC(c2ccco2)N2CCc3ccccc3C2)cc1 (stereo not given) | i | nt | nt | nt | nt | nt | nt | nt
O=c1cc(-c2cccs2)oc2ccc(Cl)cc12 | i | 1.2 | nt | nt | nt | nt | nt | nt
O=C(Cc1n[nH]c(=O)[nH]c1=O)N/N=C/CCc1ccccc1 | i | 0.18 | nt | nt | nt | nt | nt | nt
O=C(Nc1ccccc1)Nc1cccc(C(F)(F)F)c1 | i | nt | nt | nt | nt | nt | nt | nt
CCCn1nnnc1NCc1ccccc1C | i | nt | nt | nt | nt | nt | nt | nt
O=C(c1cc(COc2ccc3c(c2)CCCC3)on1)N1CCCC1 | i | 1.1 | i | i | nt | nt | nt | nt
Cc1ccccc1C(=O)Nc1ccnn1C1CCN(C(=O)c2cnsn2)CC1 | i | 0.16 | nt | nt | nt | nt | nt | nt
COc1ccc(N(CC(=O)NC2CCCC2)C(=O)c2ccc(C)s2)cc1OC | i | 0.03 | nt | nt | nt | nt | nt | nt
Cc1cc(C(=O)NNC2CC(=O)N(c3ccc4ccccc4c3)C2=O)c(C)o1 (stereo not given) | i | 1.9 | nt | nt | nt | nt | nt | nt
Cc1nc(CS(=O)(=O)c2ccccn2)sc1C(=O)NNC(=O)c1ccc(Cl)cc1 | i | 0.24 | nt | nt | nt | nt | nt | nt
CC(C)COCc1ccc(O)c2ncccc12 | i | 7.7* | i | i | -27 | 11* | 51* | -37 | KCNQ2 W236L MoA=i
CSC(=S)N/N=C/c1ccc(Br)cc1 | i | 7.1* | i | 254%* | -4 | 39* | -7 | -23
COc1ccc(C[C@H]2CN3C(=NC[C@@H]3Cc3ccccc3)N2CCNC(=O)CCC2CCCCC2)cc1 | i | nt | 40%* | i | nt | nt | nt | nt
CCN1C(=O)[C@H]2[C@@H](c3ccc(C)cc3)N3C(=O)N(c4ccc(OC)cc4)C(=O)[C@@]3(CC)[C@H]2C1=O | i | 0.67 | nt | nt | nt | nt | nt | nt
COc1cccc(-n2sc3c(c2=S)-c2cc(OC)ccc2NC3(C)C)c1 | i | nt | nt | nt | nt | nt | nt | nt
c1cc(CN2CCCCC2)cc(OCCCNc2nc3ccccc3s2)c1 | i | nt | 26%* | i | nt | nt | nt | nt
SMILES | KCNQ2 block | KCNQ2 enhance | Kir21 conf inh | HEK293 ctr | CHO-K1 Tl ctr | KCNQ1 sel pot | KCNQ2 pot confirm | Kir2-1 sel | others
Cc1cccc(C)c1NC(=S)NC(=O)c1ccc(Br)o1 | i | 14* | i | i | 0.9* | -20 | 60* | -21 | KCNQ2 W236L MoA=i
COc1ccccc1C(=O)Nc1ccnn1C1CCN(Cc2ncc[nH]2)CC1 | i | 1.2 | nt | nt | nt | nt | nt | nt
NC(=O)NCCCC(=O)NCC(c1ccccc1Cl)c1c[nH]c2ccccc12 (stereo not given) | i | 0.45 | nt | nt | nt | nt | nt | nt
Cc1ccc(S(=O)(=O)n2nc(-c3ccco3)nc2N)cc1 | i | nt | nt | nt | nt | nt | nt | nt
CC1=C(N2CCCCC2)CCC1=O | i | nt | nt | nt | nt | nt | nt | nt
O=C(Nc1ccccc1N1CCCC1)C1CCN(S(=O)(=O)c2cccc(C(F)(F)F)c2)CC1 | i | nt | nt | nt | nt | nt | nt | nt
Cc1ccc(N=Cc2cc3c(cc2O)OC(N)=C(C#N)C3c2ccccc2)cc1 (stereo not given) | i | nt | nt | nt | nt | nt | nt | nt
CC1CCN(C(=O)CSc2ccc(-c3ccc(F)cc3)nn2)CC1 | i | 1.1 | nt | nt | nt | nt | nt | nt
CCc1nc(SCC(=O)c2ccc(Cl)s2)c2oc3ccccc3c2n1 | i | 10* | i | i | -11 | 54* | -17 | -37
Cc1ccc(N=C(NO)c2cnccc2C(F)(F)F)c(C)c1 | i | 7.4* | i | i | -2 | -14 | -26 | -39
C=CCn1c(SCC(=O)c2cccs2)nc2sc(C)c(C)c2c1=O | i | nt | nt | nt | nt | nt | nt | nt
CC1Cc2ccccc2N1C(=O)COc1ccc2c(c1)OCO2 (stereo not given) | i | nt | nt | nt | nt | nt | nt | nt
CCCc1cc(=O)oc2cc(OCC(=O)NC3CC(C)(C)NC(C)(C)C3)ccc12 | i | 1.3 | nt | nt | nt | nt | nt | nt
COc1ccc(C(C)C)cc1S(=O)(=O)N1CCC(C(=O)N2CCN(C)CC2)CC1 | i | nt | nt | nt | nt | nt | nt | nt
CCCCCCCCCCCNC(=O)c1ccoc1C | i | 13* | nt | nt | -20 | 66* | 37* | -64 | KCNQ2 W236L MoA=i
CCOC(=O)c1cccc(Nc2ncnc3ccc(C)cc23)c1 | i | 1.7 | 52%* | i | nt | nt | nt | nt
CCN(c1nc(C)cc(OC)n1)S(=O)(=O)c1ccccc1 | i | nt | 56%* | 74%* | nt | nt | nt | nt
